About 1,100 (1.7%) of roughly 63,000 compounds were called active. This excerpt belongs to a sample that is enriched for actives. Measured potencies and affinities stand elsewhere. Unmarked numbers belong to inactive results. Rule as the data show it: active = cytotoxicity above about 50%; inactive = the rest.
assay: cytotoxicity in HPDE-C7 cells, cell-based, fluorescence, HTS (AID 430); conditions: HPDE-C7 pancreatic duct cells viability, at 10 µM, active compounds read high;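 also: cells exposed to compound for 48 hours before viability readout; 0% = vehicle and 100% = reference cytotoxic drug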

Compound | cytotoxicity
Cc1cc(=O)oc2c(N)c(O)ccc12 | 3.2%
Cn1c(=O)c(=O)n(C)c2cc(S(=O)(=O)N3CCN(c4cccc(C(F)(F)F)c4)CC3)ccc21 | 71.5% (active)
Cc1cccc(N2CCN(CCNC(=O)c3cc4c(s3)CS(=O)(=O)C4)CC2)c1C | -3.7%
CC(C)(C)OC(=O)N1CCN(c2ccc(NC(=O)c3cc4ccccc4oc3=O)cc2)CC1 | -30.1%
COCCCN1C(=O)c2[nH]nc(-c3ccccc3O)c2C1c1ccc(Cl)cc1 (centres undefined) | 67.3% (active)
Cc1ccc(C)c(C(=O)CSc2n[nH]c(C(C)C)n2)c1 | -7.1%
O=C(NCc1cccs1)c1cc2ccccc2o1 | -2.4%
CCCSc1nnc(NC(=O)Nc2ccc(F)cc2)s1 | 69.6% (active)
c1ccc(-c2ccc(-c3nc(-c4ccccn4)no3)cc2)cc1 | -4.1%
COc1ccccc1NC(=O)c1ccc(Cl)c(S(=O)(=O)N2CCOCC2)c1 | -10.1%
CCc1nnc(NC(=O)c2ccc(S(=O)(=O)N(CC(C)C)CC(C)C)cc2)o1 | 48.8%
O=C(O)CCC1COc2ccccc2O1 (centres undefined) | -3.3%
COc1cccc(C2=NOC(C(=O)NCc3ccccn3)C2)c1 (centres undefined) | -11.7%
c1ccc2c(c1)[nH]c1c(N3CCSCC3)ncnc12 | 44%
COCCNC(=O)c1c(N)n(-c2cccc(C)c2)c2nc3ccccc3nc12 | 9.2%
C=CCn1c(O)c(C2=c3ccccc3=NC2=O)s/c1=N/c1nccs1 | -2.6%
O=S(=O)(c1cccc(-c2nnc(SCc3ccc(Cl)cc3)o2)c1)N1CCCCC1 | -2.9%
CCCc1nc(NC2CCCCC2)c(C#N)c2c1COC(C)(C)C2 | -4.4%
Cc1cc(C)n(-c2nnc(C)n2/N=C/c2cc(Br)ccc2OCc2ccccc2)n1 | 57.6% (active)
Cc1ccc(S(=O)(=O)N(C)c2nonc2C)cc1 | 9.7%
CCCn1cc(S(=O)(=O)CC(=O)Nc2ccc(OCC)cc2)c2ccccc21 | -9.9%
CC1(N2CCCCC2)CC2(O)C(=[N+]1[O-])CCC/C2=N\O (centres undefined) | -1.5%
NC(=O)c1cc2ccc(O)cc2oc1=NCc1ccccc1 | -0.1%
O=S1(=O)C=C(Sc2nc3ccccc3s2)c2ccccc21 | 109% (active)
Cc1cc(NC(=O)CCc2ccc(C)o2)no1 | -11.8%

Compound | cytotoxicity
Cc1nc2ccccc2n1-c1ccccc1 | -4%
COc1ccc(NC(=O)C(Cc2ccccc2)NC(=O)c2ccco2)cc1OC (centres undefined) | -0.4%
CCOc1cccc2cc(-c3nnc(-c4ccccc4)o3)c(=O)oc12 | -14.9%
CCOC(=O)N1CCN(C(=O)c2ccc3c(=O)n(Cc4ccc(OC)cc4)c(=S)[nH]c3c2)CC1 | -14.8%
COc1ccc(C2=NOC(C(=O)NCc3ccccc3)C2)cc1 (centres undefined) | 54.5% (active)
Cc1csc(NC(=O)CSc2nnc(-c3ccc(S(=O)(=O)N4CCCC4)cc3)o2)n1 | -13.8%
O=S(=O)(Nc1nnc(-c2ccccc2)s1)c1ccc(Cl)cc1 | 8.8%
COc1ccc(CCN2C(=NC(=O)CCC(=O)O)SC3CS(=O)(=O)CC32)cc1OC (centres undefined) | -11%
Cc1ccccc1S(=O)(=O)Cc1ccc(C(=O)N2CCN(c3ccc(F)cc3)CC2)o1 | -10%
CCOC(=O)c1c(NC(C)=O)sc2c(O)c(CN3CCN(CC)CC3)ccc12 | 68% (active)
CCOc1ccccc1OCC(=O)O | 4.2%
Cc1cccc2sc(NC(=O)CNS(=O)(=O)c3ccc(Br)s3)nc12 | 1.3%
Cc1cc(C)c2cc3c(ccn3C3OC[C@H](O)[C@H](O)[C@H]3O)cc2n1 (some centres undefined) | -2.7%
CN(C)S(=O)(=O)c1ccc(-c2ccccc2)cc1 | -2.3%
CC(=NCC1CCNCC1)C1=C(O)CC(C)(C)CC1=O | -8.1%
COc1ccc(OC)c(C2CC(=O)c3c([nH]c(C(=O)OC(C)C)c3C)C2)c1 (centres undefined) | 65.9% (active)
COc1ccc(-n2c(NC(=O)c3ccco3)c(C#N)c3nc4ccccc4nc32)cc1 | 5.6%
COc1ccc(C2c3c(-c4ccccc4O)n[nH]c3C(=O)N2CCc2ccc(OC)c(OC)c2)cc1 (centres undefined) | 36.9%
COC(=O)c1ccc(OCC(O)Cn2nnc3ccccc32)cc1 (centres undefined) | 3.4%
Cc1ccccc1Cn1cc(NC(=O)c2noc3c2CC(C(C)(C)C)CC3)cn1 (centres undefined) | 25.7%
CC1CCN(C(=O)CSc2nnc(-c3cc4ccccc4cc3O)n2Cc2ccco2)CC1 | 22.2%
Cc1nn(C)c(C)c1S(=O)(=O)N1CCCC(C(=O)NCC2COc3ccccc3O2)C1 (centres undefined) | -4%
Cc1ccc(N=c2oc3cc(O)ccc3cc2C(N)=O)cc1 | 3.9%
CCOC(=O)c1ccc(NC(=O)N2CCc3ccccc32)cc1 | 5.4%

— PubChem BioAssay AID430 (Sanford-Burnham Center for Chemical Genomics, 2006)
